A549 tox-1 – kills or reduces viability of A549 cells in Nrf2 counter-screen. Potency, µM (highest dose often 46 µM), inactives show top-dose activity change, negative = cytotoxicity, actives largely listed as inhibitors. AID 504648. A549 ARE-Fluc cells, CellTiter-Fluor viability, 18-24 h. 0.16% of 390,000 active; also: % is scaled to controls: 0 for no effect and ±100 for the full control effect
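A549 ARE_Fluc cells in 5% FBS OPTI-MEM were exposed to compounds in concentration-response for 18-24 h at 37 deg C. Viability was read by CellTiter-Fluor fluorescence (Ex 405/Em 525) after 30 min, before the luciferase read.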
Rango complex inh – inhibitors of Rango-importin beta complex formation. Potency, µM (titrated, usually from 92.2 µM), for the others: top-dose inhibition of complex formation. 0.031% of 340,000 active. Q14974. Rango CFP/YFP FRET sensor + importin beta, 45 min; calls by dose curve;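 also: 0% = DMSO wells and 100% = buffer wells lacking importin beta; nearly all actives have a fitted effect of over 15% in size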
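FRET biosensor (snurportin 1 IBB flanked by EYFP and cerulean), 50 nM, with compound 5 min, then 0.125 microM importin beta in PBS, 1 mM DTT, 0.02% Tween-20, 0.1% BSA. CFP/YFP ratio read after 45 min at room temperature; pre-read flags interference.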
Nrf2 inh – inhibitors of Nrf2 signaling | 2.1% of 360,000 active | Potency, µM (top dose mostly 46 µM), inactives show at the highest dose activity change, negative = inhibition, most hits filed as inhibitors | AID 504444 | A549 ARE-Fluc reporter, luciferase luminescence, 18-24 h; also: % is scaled to controls: 0 for no effect and ±100 for the full control effect; nearly all actives have a fitted effect of over 60% in size
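Concentration-response testing used A549 ARE_Fluc cells at 5000 cells/well. Following an 18-24 h compound incubation, viability was read by fluorescence (Ex 405/Em 525) and luciferase output by luminescence.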
Rango release inh – inhibition of RanGTP-driven Rango-importin beta dissociation; Potency, µM (top dose mostly 46.1 µM), for inactives: at the top dose activity change, negative = inhibition; 0.071% of 340,000 active; Biochemical FRET Rango-importin beta, RanGTP-induced dissociation; O95149+P62826; AID 540253; calls by dose curve; also: % of control where 0% means no effect; nearly all actives have a fitted effect of over 45% in size
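Quantitative HTS using a FRET biosensor: 0.1 uM Rango, 0.25 uM importin beta, 0.6 uM Ran, 2 mM GTP, 0.2 uM RCC1 final, PBS with DTT, Tween-20 and BSA. Post-read taken 45 min after Ran addition.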
Nrf2 ARE act – activators of Nrf2 (ARE) signaling; 0.31% of 410,000 active; Potency, µM (doses to about 46.1 µM), for the others: top-dose activation, actives largely listed as activators; AREc32 ARE-luciferase reporter (MCF7-derived line), luminescence, 24 h; also: % of control where 0% means no effect; nearly all actives have a fitted effect of over 65% in size
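AREc32 cells carrying an ARE-driven firefly luciferase, 1000 cells/well in OPTI-MEM with 5% FBS, dosed after overnight attachment and incubated 24 hr at 37 deg C. Steady-Glo luminescence read after 30 min at RT.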
FLuc enzyme inh – firefly luciferase inhibition, Nrf2 hit validation | 4% of 1,400 active | shares compounds with Nrf2 inh | Potency, µM (doses to about 57.5 µM), inactives show at the top dose activity change, negative = inhibition, actives largely listed as inhibitors | purified firefly luciferase, luminescence inhibition; also: % is scaled to controls: 0 for no effect and ±100 for the full control effect; nearly all actives have a fitted effect of over 65% in size
A549 tox-2 – A549 cytotoxicity, Nrf2 inhibitor counterscreen | Potency, µM (doses to about 46.1 µM), for inactives: top-dose activity change, negative = cytotoxicity, usual class: inhibitors | shares compounds with Nrf2 inh | 2% of 1,400 active | A549 ARE-Fluc cells, cytotoxicity counterscreen;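 also: cells exposed to compounds for 18 to 24 hours; % is scaled to controls: 0 for no effect and ±100 for the full control effect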
ARE-Fluc inh – reduces Nrf2 ARE reporter signal in A549 cells; shares compounds with Nrf2 inh; A549 ARE-firefly luciferase reporter, luminescence; Potency, µM (highest dose often 46.1 µM), inactives show top-dose activity change, negative = inhibition, hits mostly inhibitors; 74% of 1,400 active; AID 720524; also: % is scaled to controls: 0 for no effect and ±100 for the full control effect; nearly all actives have a fitted effect of over 65% in size
The depositor's hits bear a star; ? = inconclusive; . = not tested or not shown; [ ] = dose if it differs, or a comment. An excerpt weighted towards active compounds, which were near 2.3% of everything screened. Unless noted, calls follow the shape of the dose curve; as a rule, active = well fitted curve in the direction sought with a large enough effect; inconclusive = small, poorly fitted or top-dose-only effect, or another doubt; inactive = no such curve, though single readings can be large; an effect the other way counts as inactive or inconclusive. Potency is read from the fitted curve at half-maximal effect.

SMILES	A549 tox-1	Rango complex inh	Nrf2 inh	Rango release inh	Nrf2 ARE act	FLuc enzyme inh	A549 tox-2	ARE-Fluc inh
CCn1nc(C)c(CNC(=O)c2ccc(OC3CCN(Cc4ccccn4)CC3)cc2)c1C	-16%	0%	1.5µM*	-5%	0%	1%	-6%	1.5µM*
c1nc(NCc2ccoc2)c2cc(-c3ccc4c(c3)OCO4)ccc2n1	-3%	.	14%	.	.	.	.	.
COCCN(C(=O)c1csnn1)C(C(=O)NC1CCCCC1)c1ccccc1F (centres undefined)	-13%	-1%	4%	-6%	-1%	.	.	.
CN(Cc1ccc(OC(F)F)cc1)C(=O)c1cccc(S(=O)(=O)N2CCN(Cc3ccccc3)CC2)c1	-17%	3%	6.5µM*	-2%	0%	-1%	-23%	6.5µM*
Cc1cc(C)cc(NC(=O)CSc2nc(=O)n(Cc3ccccn3)c3c2CCC3)c1	-1%	.	.	.	1%	.	.	.
CC(CC(=O)Nc1ccc(Cl)c(S(=O)(=O)N2CCOCC2)c1)c1ccccc1 (centres undefined)	-19%	0%	7.3µM*	-2%	2%	-1%	-4%	3.3µM*
COc1ccc(-c2c(C#N)c(SCC(=O)c3cc4ccccc4oc3=O)nc(C)c2C(=O)Nc2ccccc2)cc1	-13%	-2%	6.5µM*	-23%	0%	-19%	-18%	15µM*
Cn1nc(C(C)(C)C)cc1C(=O)NCc1ccc2c(c1)OCO2	-18%	12%	1.8µM*	-17%	-1%	4%	-16%	3.7µM*
COc1ccccc1-c1cc2c(c3c1ccn3C)C1CCC2C1 (centres undefined)	.	.	.	.	0%	.	.	.
CCCC(=O)Nc1nc(C)c(-c2csc(Nc3ccc(Cl)cc3)n2)s1	?	?	7.3µM*	-10%	9%	17µM*	-17%	?
C=CCN1C(C(=O)c2ccccc2)=C(OC(=O)COc2ccccc2)c2ccccc2S1(=O)=O	?	-3%	?	22%	0%	.	.	.
CCOC(=O)N1CCC(Nc2ncnc3c2cnn3-c2ccc(C)cc2C)CC1	-16%	0%	8.2µM*	-10%	1%	1%	-2%	13µM*
O=C1c2ccccc2C(=O)N1c1ncccc1O	8%	.	3%	.	.	.	.	.
COc1ccc(S(=O)(=O)N2CCC(N3CCN(Cc4ccccc4)C(=O)C3=O)CC2)cc1	5%	.	?	.	0%	.	.	.
COc1cccc(NC(=O)c2nn(-c3ccc(C)cc3)c(=O)n(C)c2=O)c1	0%	.	.	.	5%	.	.	.
Cc1c2cc(O)c(=O)cc-2oc2cc(O)c(O)cc12	.	?	?	?	-1%	.	.	.
O=C(CNc1cc(S(=O)(=O)N2CCCC2)ccc1OCC(F)(F)F)Nc1ccc(SC(F)F)cc1	?	-1%	5.2µM*	29%	5%	-3%	-19%	?
CCN(CC)S(=O)(=O)c1cc(NC(=O)CNc2cccc(S(=O)(=O)N3CCCC3)c2)ccc1C	-19%	1%	5.2µM*	1%	3%	0%	-22%	8.2µM*
COc1ccc(CNc2nc(N)nc3nc[nH]c23)cc1	2%	.	17%	.	.	.	.	.
Cc1ccc(-c2csc(NC(=O)c3cccc([N+](=O)[O-])c3)n2)cc1	-5%	-1%	?	-8%	-1%	2%	-12%	1.5µM*
COc1ccccc1-[n+]1c(C)cc(/C=C2\Sc3ccccc3N2C)cc1C	?	?	4.1µM*	?	-2%	0.54µM*	?	0.26µM*
O=c1c2ccccc2nc2n1CCN2Cc1ccc(Cl)cc1	-21%	8%	5.8µM*	0%	5%	-16%	-12%	4.1µM*
CN(Cc1cnc2nc(N)nc(N)c2n1)c1ccc(C(=O)NC(CCC(=O)O)C(=O)O)cc1C(F)(F)F (centres undefined)	-19%	?	?	-26%	1%	.	.	.
Nc1c(Br)cc(Br)c2cccnc12	0%	.	0%	.	.	.	.	.

Assay outcomes deposited in PubChem BioAssay by National Center for Advancing Translational Sciences (NCATS).
